In PubChem BioAssay:
A number with no mark means an inactive call.

Assay: basal S. cerevisiae growth modulation, no modifier, primary screen, OD600, strain BY4716, 24 h, basal condition (AID 1173)
Details: OD600, 24 h, higher = more signal, called active from +8 up or from −8 down

Compound	z-score
CN(C)CCCCNC(=O)[C@H]1C[C@H]2C(=O)N3CCC[C@H]3C(=O)N2[C@H]1c1cccc(OCCO)c1	0.949
COc1ccc(CCNC(=O)[C@@H]2c3ccccc3C(=O)N(Cc3ccccc3OC)[C@H]2c2ccc(CO)cc2)cc1	0.528
CC(C)OC(=O)CC(=O)CC(O)c1cccc([N+](=O)[O-])c1 (centres undefined)	-3.08
CCOC(=O)C[C@H]1[C@H](OC(=O)c2cc3ccccc3oc2=O)[C@@H](NC(=O)CC(C)C)c2cc(OCCCO)ccc2N1C(=O)Cc1ccc(OC)cc1	-0.628
CC1=C([C@H](O)CCc2ccccc2)[C@H](CO)n2c(=O)n(-c3ccccc3)c(=O)n2C1	-2.79
CC(C)(C)N1CC=CC23O[C@@H]4C=CCCOC(=O)C4[C@H]2C(=O)N(CCCCCCO)[C@@H]3C1=O (some centres undefined)	-0.437
CCCCCC1=C2CNC(CC(C)C)(C(=O)OC)C=C2C(C)C1=O (centres undefined)	0.153
O=C1C=C(c2ccccc2)C(=O)C2=C1CC([C@H]1Oc3ccccc3S(=O)(=O)N3CCC[C@@H]13)=CC2	-3.37
O=C1C[C@@](C(=O)O)(c2ccc([N+](=O)[O-])cc2)[C@@H](c2ccc(CO)cc2)N1C1CCCCC1	0.408
CO[C@H]1O[C@H](CO)[C@@H](OC(=O)Nc2ccccc2-c2ccccc2)[C@H](OC(=O)Nc2ccccc2)[C@H]1OC(=O)Nc1ccccc1	0.788
O=C1c2ccccc2[C@@]2(Cc3ccccc3N(Cc3ccccc3)C2=O)[C@H](c2ccc(CO)cc2)N1Cc1ccccc1Cl	0.0388
CCCNC(=O)[C@@]1(c2ccc([N+](=O)[O-])cc2)CC(=O)N(C(C)C)[C@@H]1c1ccc(CO)cc1	-0.324
[N-]=[N+]=Nc1ccccc1C[C@@]1(C(=O)NCC(O)CO)N=C(c2ccc(OCCCO)cc2)O[C@@H]1c1ccccc1 (some centres undefined)	-2.46
CC(C)C[C@@H]1NC(=O)[C@@H]2C[C@H](C(=O)NCCCCCCNC(=O)CS)[C@H](c3cccc(OCCO)c3)N2C1=O	1.05
CC(=O)NCCCC[C@@H]1NC(=O)[C@H]2C[C@@H](C(=O)NCCCCCCNC(=O)CS)[C@@H](c3cccc(OCCO)c3)N2C1=O	0.535
O=C1[C@@H]2[C@@H](CC(COc3ccccc3)=C([C@H](O)CCc3ccccc3)[C@@H]2CO)C(=O)N1Cc1ccccc1	-0.0733
O=C(NCC(O)CO)[C@@]1(CCS(=O)(=O)c2ccccc2)N=C(c2ccc(OCCCO)cc2)O[C@H]1c1ccccc1 (some centres undefined)	-0.386
CN(C)c1ccc(C(O)C2C=CC3C(=O)N(Cc4ccccc4)C(=O)C3N2n2cnnc2)cc1 (centres undefined)	-0.116
COCCOC(=O)N1C(=O)[C@@]2(c3cc(C#CCC(C(=O)OC)C(=O)OC)ccc31)[C@H](C(=O)Nc1nc3ccccc3s1)[C@H]1C(=O)O[C@H](c3ccccc3)[C@H](c3ccccc3)N1[C@@H]2c1ccc(OCCO)cc1	1.18
